In PubChem BioAssay (NCI):
About 83,000 compounds went through this panel and 20% of them were active in at least one assay; those are over-represented in the sample as a whole.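 Assay: single dose, 48 h. Readout: percent growth (0 = no net growth; negative = cell death). Active: <10.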 Values without a mark were called inactive. Active and inactive are the calls of the source.

Assays:
Test in all cases: NCI-60 one-dose screen, 48 h (100 = growth as untreated, 0 = no growth, -100 = all killed)
Details in all cases: 10 µM unless noted
HCT-15 colon = system: HCT-15 colon
HT29 colon = system: HT29 colon
SNB-75 CNS = system: SNB-75 CNS
SNB-19 CNS = system: SNB-19 CNS
U251 CNS = system: U251 CNS
PC-3 prostate = system: PC-3 prostate
SK-MEL-5 melanoma = system: SK-MEL-5 melanoma
UACC-62 melanoma = system: UACC-62 melanoma
SK-MEL-28 melanoma = system: SK-MEL-28 melanoma
SK-MEL-2 melanoma = system: SK-MEL-2 melanoma
EKVX NSCLC = system: EKVX NSCLC
SN12C renal = system: SN12C renal
UO-31 renal = system: UO-31 renal
TK-10 renal = system: TK-10 renal
ACHN renal = system: ACHN renal
CAKI-1 renal = system: CAKI-1 renal
CCRF-CEM leukemia = system: CCRF-CEM leukemia
MOLT-4 leukemia = system: MOLT-4 leukemia
LOX IMVI melanoma = system: LOX IMVI melanoma
A498 renal = system: A498 renal

Question: With `CC1(C)CC[C@]23CC[C@]4(C)[C@H](CC[C@@H]5[C@@]6(C)CCCNC(C)(C)[C@@H]6CC[C@]54C)[C@H]2[C@H]1OC3` as the compound, how does the growth (HCT-15 colon) read?
Answer: -63.7% (active)

Question: What about the growth (HT29 colon) of the same compound?
Answer: -49.4% (active)

Question: And the growth (SNB-75 CNS)?
Answer: 3.81% (active)

Question: And the growth (SNB-19 CNS)?
Answer: -20.2% (active)

Question: What about the growth (U251 CNS) of the same compound?
Answer: -75.6% (active)

Question: What about the growth (PC-3 prostate) of the same compound?
Answer: -10.7% (active)

Question: And the growth (SK-MEL-5 melanoma)?
Answer: -7.69% (active)

Question: What about the growth (UACC-62 melanoma) of the same compound?
Answer: -51.1% (active)

Question: And the growth (SK-MEL-28 melanoma)?
Answer: 27.7%

Question: And the growth (SK-MEL-2 melanoma)?
Answer: 10.5%

Question: What about the growth (EKVX NSCLC) of the same compound?
Answer: 23.2%

Question: What about the growth (SN12C renal) of the same compound?
Answer: 17.7%

Question: And the growth (UO-31 renal)?
Answer: 2.86% (active)

Question: And the growth (TK-10 renal)?
Answer: 0.422% (active)

Question: What about the growth (ACHN renal) of the same compound?
Answer: -88.3% (active)

Question: What about the growth (CAKI-1 renal) of the same compound?
Answer: -92% (active)

Question: And the growth (CCRF-CEM leukemia)?
Answer: -6.07% (active)

Question: And the growth (MOLT-4 leukemia)?
Answer: -32.7% (active)

Question: Which results are given for `Cc1cc2cc3ccc(N(C)C)cc3nc2cc1N`?
Answer: growth (HCT-15 colon): 19.4%; growth (HT29 colon): -37.3% (active); growth (SNB-75 CNS): -11.5% (active); growth (SNB-19 CNS): -4.5% (active); growth (U251 CNS): -2.3% (active); growth (PC-3 prostate): 12.7%; growth (SK-MEL-5 melanoma): -0.276% (active); growth (LOX IMVI melanoma): -53.7% (active); growth (SK-MEL-28 melanoma): -68.5% (active); growth (SK-MEL-2 melanoma): -20.2% (active); growth (EKVX NSCLC): -7.41% (active); growth (SN12C renal): -26% (active); growth (UO-31 renal): 19.1%; growth (TK-10 renal): 9.89% (active); growth (ACHN renal): 0.143% (active); growth (CAKI-1 renal): 30.5%; growth (A498 renal): -2.05% (active); growth (CCRF-CEM leukemia): 5.51% (active)

Question: What does the source list for `CCCCCOc1ccc(/C=N/Nc2cc(C)nc3ccc(Cl)cc23)cc1`?
Answer: growth (HCT-15 colon): -93.8% (active); growth (HT29 colon): -18.9% (active); growth (SNB-75 CNS): 41%; growth (SNB-19 CNS): 16.9%; growth (U251 CNS): -75% (active); growth (PC-3 prostate): 9.76% (active); growth (SK-MEL-5 melanoma): 74.2%; growth (UACC-62 melanoma): 83.6%; growth (SK-MEL-28 melanoma): -85.8% (active); growth (SK-MEL-2 melanoma): 93.1%; growth (EKVX NSCLC): 66.7%; growth (SN12C renal): -88.1% (active); growth (UO-31 renal): -99.6% (active); growth (TK-10 renal): -22.5% (active); growth (ACHN renal): -73.5% (active); growth (CAKI-1 renal): 28.7%; growth (CCRF-CEM leukemia): 1.69% (active); growth (MOLT-4 leukemia): -38.9% (active)

Question: For `CC(C)(C)CC(C)(C)n1nnnc1C(NC12CC3CC(CC(C3)C1)C2)c1ccccc1` (centres undefined), which growth (HCT-15 colon) is on record?
Answer: 84.5%

Question: What about the growth (HT29 colon) of the same compound?
Answer: 79.9%

Question: And the growth (SNB-75 CNS)?
Answer: 80.5%

Question: And the growth (SNB-19 CNS)?
Answer: 90.5%

Question: What about the growth (U251 CNS) of the same compound?
Answer: 89.4%

Question: And the growth (PC-3 prostate)?
Answer: 77.6%

Question: What about the growth (SK-MEL-5 melanoma) of the same compound?
Answer: 88.9%

Question: What about the growth (UACC-62 melanoma) of the same compound?
Answer: 69.2%

Question: And the growth (SK-MEL-28 melanoma)?
Answer: 99.6%

Question: What about the growth (SK-MEL-2 melanoma) of the same compound?
Answer: 95.8%

Question: What about the growth (EKVX NSCLC) of the same compound?
Answer: 84.9%

Question: What about the growth (SN12C renal) of the same compound?
Answer: 88.8%

Question: And the growth (UO-31 renal)?
Answer: 81.6%

Question: And the growth (TK-10 renal)?
Answer: 94.9%

Question: And the growth (ACHN renal)?
Answer: 95.8%

Question: And the growth (CAKI-1 renal)?
Answer: 83.1%

Question: And the growth (CCRF-CEM leukemia)?
Answer: 83.5%

Question: What about the growth (MOLT-4 leukemia) of the same compound?
Answer: 90%

Question: Which growth (HCT-15 colon) does the source give for `NS(=O)(=O)c1ccc(CCN2C(=O)C3C(C2=O)C2(Cl)C(Cl)=C(Cl)C3(Cl)C2(Cl)Cl)cc1` (centres undefined) here?
Answer: 90.5%

Question: And the growth (HT29 colon)?
Answer: 85.8%

Question: What about the growth (SNB-75 CNS) of the same compound?
Answer: 88%

Question: And the growth (SNB-19 CNS)?
Answer: 101%

Question: What about the growth (U251 CNS) of the same compound?
Answer: 104%

Question: What about the growth (PC-3 prostate) of the same compound?
Answer: 42.3%

Question: What about the growth (SK-MEL-5 melanoma) of the same compound?
Answer: 92.9%

Question: What about the growth (UACC-62 melanoma) of the same compound?
Answer: 75.2%

Question: What about the growth (SK-MEL-28 melanoma) of the same compound?
Answer: 108%

Question: What about the growth (SK-MEL-2 melanoma) of the same compound?
Answer: 99%

Question: What about the growth (EKVX NSCLC) of the same compound?
Answer: 93%

Question: And the growth (SN12C renal)?
Answer: 99.9%

Question: And the growth (UO-31 renal)?
Answer: 85.8%

Question: And the growth (ACHN renal)?
Answer: 111%

Question: What about the growth (CAKI-1 renal) of the same compound?
Answer: 71.7%

Question: And the growth (A498 renal)?
Answer: 114%

Question: What about the growth (CCRF-CEM leukemia) of the same compound?
Answer: 49.6%

Question: And the growth (MOLT-4 leukemia)?
Answer: 88.3%

Question: What does the source list for `OCc1cnccc1NCCCCOc1ccc(Oc2ccccc2)cc1`?
Answer: growth (HCT-15 colon): 49.8%; growth (HT29 colon): 24.6%; growth (SNB-75 CNS): 71.6%; growth (SNB-19 CNS): 74.6%; growth (U251 CNS): 52.3%; growth (PC-3 prostate): 56%; growth (SK-MEL-5 melanoma): 15.7%; growth (UACC-62 melanoma): 61.5%; growth (SK-MEL-28 melanoma): 70.2%; growth (SK-MEL-2 melanoma): 81.6%; growth (EKVX NSCLC): 50.6%; growth (SN12C renal): 70.7%; growth (UO-31 renal): 49.8%; growth (TK-10 renal): 66.1%; growth (ACHN renal): 80.3%; growth (CAKI-1 renal): 70.7%; growth (A498 renal): 76.9%; growth (CCRF-CEM leukemia): 53.9%; growth (MOLT-4 leukemia): 45.1%
